Bioassay records from PubChem.
Cruzain Triton = qHTS Assay for Promiscuous and Specific Inhibitors of Cruzain (with detergent). Cruzipain (Trypanosoma cruzi), P25779. purified cruzain, Z-FR-AMC fluorescence, 0.01% Triton. Potency, µM, most hits filed as inhibitors. 200,000 tested, 0.43% active; note: nearly all actives have a fitted effect of over 40% in size
Target sequence (P25779 123-467 limits assumed): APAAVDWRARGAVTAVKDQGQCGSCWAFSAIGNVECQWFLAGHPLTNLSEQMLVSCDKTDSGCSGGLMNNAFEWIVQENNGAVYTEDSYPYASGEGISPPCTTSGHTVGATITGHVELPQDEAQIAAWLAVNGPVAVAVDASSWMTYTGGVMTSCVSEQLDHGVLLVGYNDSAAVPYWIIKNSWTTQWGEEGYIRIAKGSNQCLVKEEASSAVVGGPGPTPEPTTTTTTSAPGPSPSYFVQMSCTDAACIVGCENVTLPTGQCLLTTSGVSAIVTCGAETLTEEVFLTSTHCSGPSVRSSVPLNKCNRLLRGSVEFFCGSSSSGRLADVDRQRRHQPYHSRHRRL
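Sodium acetate buffer (100 mM, pH 5.5) containing 5 mM DTT and 0.01% Triton X-100 hosted 1.5 nM cruzain and test compound for 15 min at room temperature. Cleavage of 2 uM Z-FR-AMC was then tracked by fluorescence.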
Cruzain inh noDet = qHTS Assay for Promiscuous and Specific Inhibitors of Cruzain (without detergent); 200,000 tested, 2.3% active; AID 1476, 2009; purified cruzain, Z-FR-AMC fluorescence, no detergent; Cruzipain (Trypanosoma cruzi), P25779; Potency, µM, actives largely listed as inhibitors; note: nearly all actives have a fitted effect of over 40% in size
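Purified cruzain at 1.5 nM, pre-incubated 15 min with compound at room temperature in 100 mM sodium acetate pH 5.5, 5 mM DTT, 0.00005% Triton X-100. Reaction started with 2 uM Z-FR-AMC; AMC fluorescence increase over 60 s gives rate.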
NS1 inh = qHTS Assay for Inhibitors of Influenza NS1 Protein Function | Potency, µM (highest dose often 46.1 µM) | 270,000 tested, 0.4% active; calls by dose curve; note: actives are rising curves; nearly all actives have a fitted effect of over 50% in size
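Growth recovery, yeast-based: influenza A NS1 expressed in S. cerevisiae causes slow growth, and suppressors are detected by OD600. The parent strain without NS1 is used as positive control.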
Papain counter = qHTS Assay for Inhibitors of Papain: Counterscreen for Cruzain Assay; shares compounds with Cruzain Triton; purified papain, Z-FR-AMC fluorescence cleavage; Potency, µM, hits mostly inhibitors; 410 tested, 41% active; note: nearly all actives have a fitted effect of over 35% in size
Target sequence (P00784 whole entry, looked up): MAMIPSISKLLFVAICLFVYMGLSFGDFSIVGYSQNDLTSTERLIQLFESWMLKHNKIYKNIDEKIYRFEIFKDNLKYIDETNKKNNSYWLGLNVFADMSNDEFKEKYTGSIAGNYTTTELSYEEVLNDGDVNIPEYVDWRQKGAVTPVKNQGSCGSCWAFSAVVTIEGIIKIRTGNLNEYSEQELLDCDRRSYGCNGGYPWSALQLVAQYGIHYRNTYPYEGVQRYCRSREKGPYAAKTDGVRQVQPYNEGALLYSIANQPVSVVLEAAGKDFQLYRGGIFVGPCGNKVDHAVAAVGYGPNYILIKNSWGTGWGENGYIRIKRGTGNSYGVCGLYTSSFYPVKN
A number is an active result; n = inactive; u = inconclusive; x = not tested or not shown. The entries come from a sample that favours hits as a whole. Unless noted, calls come from the whole dose curve; as a rule, active = well fitted curve in the direction sought with a large enough effect; inconclusive = small, poorly fitted or top-dose-only effect, or another doubt; inactive = no such curve, though single readings can be large; an effect the other way counts as inactive or inconclusive.

SMILES	Cruzain Triton	Cruzain inh noDet	NS1 inh	Papain counter
COc1c(CO)cc(CO)cc(CO)c1=O	n	n	x	x
CCn1c(C(=O)N2CCCC(C(=O)N3CCN(c4cc(C)ccc4C)CC3)C2)cc2sccc21 (stereo not given)	n	u	x	x
CCNc1nc(C#N)nc(N2CCOCC2)n1	x	x	x	3.2µM
COc1cc(OC)c(-c2nn3c(-c4n[nH]c5c4CCC5)nnc3s2)cc1OC	x	x	x	n
N#Cc1nc(Nc2ccc(-c3ccccc3)cc2)nc(NC2CCCC2)n1	x	x	x	3.5µM
CCC1=Nc2cc(C(=O)NCc3ccccc3Cl)ccc2Sc2ccc(C)cc21	n	u	x	x
COc1ccc(CNc2ncncc2-c2cccc(NS(C)(=O)=O)c2)c(OC)c1	n	n	x	x
C=CCCCCCCCCCCCC(O)CC(O)CO (stereo not given) (tested in a mixture with another compound)	n	u	x	x
N#Cc1nc(N2CCOCC2)nc(N2CCOCC2)n1	1.1µM	1.3µM	n	1.3µM
N#Cc1nc(Nc2cccc3ccccc23)nc(NC2CCCC2)n1	x	x	x	4.5µM
Cc1sc2ncnc(SCC(=O)c3ccc(O)cc3O)c2c1C	x	x	n	x
CC1CN(c2oc(-c3cccs3)nc2C#N)CC(C)O1 (stereo not given)	28µM	u	n	20µM
O=[N+]([O-])c1ccc(-c2csc(N3CCCCCC3)n2)cc1	x	x	n	x
N#Cc1nc(NCC2CC2)nc(Nc2ccccc2)n1	x	x	x	1.3µM
O=C(NC1CCCCC1)c1cc(Nc2cccc(C(F)(F)F)c2)nc2ccccc12	n	n	x	x
O=C(NNC(=O)c1ccc([N+](=O)[O-])cc1)c1ccc(Br)cc1	x	x	n	x
N#Cc1c(NC(=O)CCC(=O)O)ccc2ccccc12	n	n	n	x
CCn1c(SCC(=O)N2c3ccccc3Sc3ccccc32)nc2c1c(=O)n(C)c(=O)n2C	n	u	n	x
Cc1ccc(S(=O)(=O)N(Cc2ccccc2)c2ccccc2C(=O)NCc2ccco2)cc1	n	n	n	x
Cc1cc(NC(=O)CCCn2c(C)c3cnn(-c4ccccc4)c(=O)c3c2C)ccc1Br	n	n	x	x
NC1(P(=O)(O)O)CCCCC1	n	n	n	x
Cc1cc(C)cc(NC(=O)c2cccc(N3CCCS3(=O)=O)c2)c1	n	n	x	x
COc1ccc(OC)c(/C=C2\N=C(c3ccccc3)OC2=O)c1	x	x	n	x
Cc1cc(C)c2nc3c(c([C@H](O)C4CCCCN4)c2c1)CC/C3=C/c1ccc(Cl)cc1 (stereo not given in full)	n	n	n	x
Cc1cc(OCC(=O)NC(Cc2ccc(Cl)cc2)C(=O)O)c2c(C)cc(=O)oc2c1 (stereo not given)	x	x	n	x
SMILES	Cruzain Triton	Cruzain inh noDet	NS1 inh	Papain counter
Cc1ccc(NC(=O)Nc2nnc(N3CCCC3)s2)cc1	n	n	x	x
Cc1ccc(O/C=C2/Nn3c(nnc3-c3cc(-c4ccccc4)n[nH]3)S2)cc1	x	x	x	n
O=C(CCCN1C(=O)/C(=C\c2cccc(Br)c2)SC1=S)Nc1cccnc1	x	x	n	x
Cc1ccc(-c2nc(P(=O)(c3ccccc3)c3ccccc3)c(N3CCOCC3)o2)cc1	u	u	n	x
CCCN(CCC)c1nc(C#N)nc(N(CCC)CCC)n1	x	x	x	2.5µM
O=C(NCCOc1ccccc1)O[C@@H]1C(=O)c2cc(Br)ccc2O[C@H]1c1ccc2c(c1)OCO2	n	n	x	x
N#Cc1nc(N(c2ccccc2)c2ccccc2)nc(-n2cccc2)n1	x	x	x	10µM
C[C@H]1CCCC=CC2C[C@H](OC(=O)CN(C)C)C[C@@H]2[C@@H](O)/C=C\C(=O)O1 (stereo not given in full)	n	n	n	x
O=c1/c(=C\c2cccn2-c2ccccc2)sc2nc3ccccc3n12	n	u	n	x
O=[N+]([O-])c1ccc(/C=N/N2CCCCC2)cc1	x	x	n	x
Cc1ccc(/C(C#N)=C/c2cccc([N+](=O)[O-])c2)cc1	n	n	n	x
O=C(O)CSc1ccc(N=C=S)cc1	n	n	n	x
COc1ccc2c(c1)C(=O)[C@@H](OC(=O)NS(=O)(=O)c1ccc(C)cc1)[C@H](c1ccc(OC)c(Br)c1)O2	n	n	x	x
COC(=O)C1(C(=O)OC)Cc2conc2[C@H]1c1ccccc1	n	n	x	x
N#CC(C#N)=NNc1cccc(Cl)c1	11µM	13µM	x	28µM
O=C(NCCc1nc2ccccc2n1CCOc1ccc(Cl)cc1)C1CCCCC1	1.3µM	n	x	8.9µM
Cn1c(=O)c2c(nc(N/N=C/c3ccc(OC(=O)c4ccco4)cc3)n2Cc2ccc(F)cc2)n(C)c1=O	n	u	n	x
COCCn1c(=O)c(-c2ccc(Cl)cc2)nc2cnc(Oc3cccc(Cl)c3)nc21	n	n	x	x
Cc1ccc(C)c(OCCn2c(CCNC(=O)C3CCCCC3)nc3ccccc32)c1	1.3µM	n	x	n
Cc1ccc2ncc3c(-c4ccccc4)nn(CC(=O)NC4CCCCC4)c3c2c1	n	n	x	x
Cc1cc(NC(=O)Nc2ccc(N(C)C)cc2)c2cc(F)cc(F)c2n1	n	u	x	x
CCOc1ccc2c(c1)c(=O)c(C(=O)c1ccccc1)cn2Cc1ccccc1F	n	n	x	x
N#Cc1nc(-c2cccs2)oc1N1CCOCC1	25µM	u	n	16µM
O=C(CSc1nc2ccsc2c(=O)n1Cc1ccccc1F)NCc1ccccc1Cl	n	n	x	x
Cn1c(=O)c2[nH]cnc2n(C)c1=O.[CH2-][C@H](Cc1cccc2cc(C(=O)O)c(=O)oc12)OC.[Hg].[OH-]	n	n	n	x
SMILES	Cruzain Triton	Cruzain inh noDet	NS1 inh	Papain counter
COc1ccccc1N1CCN(c2cc(=O)n(-c3ccc(Br)cc3)c(=O)[nH]2)CC1	n	u	n	x
CCOC(=O)/C=C/CCC/C=C/C(=O)c1ccccc1	n	n	x	x
O=C(NCCc1nc2ccccc2n1CCCOc1ccccc1Cl)C1CCCCC1	x	x	x	n
O=C(NCCc1nc2ccccc2n1CCOc1cccc2ccccc12)C1CCCCC1	x	x	x	n
COc1cc(OC)c(-c2nn3c(-c4cc(C)[nH]n4)nnc3s2)cc1OC	x	x	x	n
O=C1c2ccccc2C(=O)c2c(Nc3cc4c5c(ccc6c7ccc8c9c(cc(Nc%10cccc%11c%10C(=O)c%10ccccc%10C%11=O)c(c3c56)c97)-c3ccccc3C8=O)C(=O)c3ccccc3-4)cccc21	n	n	n	x
CCN(CC)S(=O)(=O)c1ccc2c(c1)nc(CN(C)C(=O)Nc1ccc(C)c(Cl)c1)n2C	n	n	x	x
CN(c1ccccc1)c1nc(C#N)nc(N2CCOCC2)n1	x	x	x	1.3µM
Cc1ccc(OCCCn2c(CCCNC(=O)C3CCCCC3)nc3ccccc32)cc1	x	x	x	n
COc1ccc2[nH]cc(CCNc3ccnc(-c4cccc(NS(C)(=O)=O)c4)n3)c2c1	n	n	x	x
COCCn1c(=O)c(-c2ccc(F)cc2)nc2cnc(N3CCOCC3)nc21	n	n	x	x
Cc1ccc(C(=O)Nc2nnc(SCc3cc(=O)n4ccc(C)cc4n3)s2)cc1	n	n	x	x
CCc1ccc2occ(CC(=O)Nc3c(C(=O)Nc4ccc(OC)cc4)oc4ccccc34)c2c1	n	n	x	x
Cc1ccc(C)c(S(=O)(=O)c2nnn3c2nc(NC(C)C)c2sccc23)c1	n	n	x	x
Cc1ccccc1OCCn1c(CCNC(=O)C(C)(C)C)nc2ccccc21	n	u	x	x
CCOC(=O)c1c(-c2ccc(Br)cc2)csc1NC(=O)c1ccc(F)cc1	n	n	x	x
CCOC(=O)c1sc(N/N=C/c2cccc(C)c2)nc1C	1.4µM	u	n	1.3µM
Cc1cc(C)cc(OCC(=O)Nc2ccc(-c3nc4ccccc4o3)cc2)c1	n	n	x	x
CCc1ccc(OCCCCn2c(CCNC(=O)C3CCCCC3)nc3ccccc32)cc1	x	x	x	22µM
